Among all 340,000 compounds or so, about 8,500 (2.5%) were called active. The sample holds actives, similar compounds and a random draw of the others, so the mix is not that of the screen.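 How the source made its calls: active means melting temperature shift of at least 10% of the positive control shift, at one fixed dose; inactive means the rest.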

The subject of the assay is Glutamate receptor ionotropic, NMDA 3A (GRIN3A) ligand-binding domain. The assay can be described thus: NR3A LBD thermal stabilization by compounds – biophysical, differential scanning fluorimetry, uHTS, primary screen (AID 1259313). The note with it: at 25 µM, hits give high values, 0% = protein alone, 100% = glycine-bound protein.
Regarding `O=C(Nc1cccc(-c2cccc(Cl)c2)c1)C1CCN(C2CCC2)CC1`, the Tm shift relative to glycine control was -0.08% (inactive). The figure for `CCOc1ccc(/C(O)=C2\C(=O)C(=O)N(c3ccc(OC)cc3)C2c2ccccc2[N+](=O)[O-])cc1` (stereo not given) is -0.41% (inactive); for `Cn1cc(Cl)c(C(=O)NNC(=S)Nc2cccc(Cl)c2)n1` it is -11.3% (inactive); for `C/C(=N/NC(=O)CCc1ccccc1)c1ccco1` it is 13.4% (active). To `O=C(COC(=O)c1ccc(F)cc1)NCC1COc2ccccc2O1` (stereo not given) belongs 0.36% (inactive).

For `O=C(/C=C/c1ccco1)Nc1ccc(Oc2ccccc2)cc1`, the Tm shift relative to glycine control was 2.36% (inactive). As to `COc1ccc(NC(=O)C2CCN(S(=O)(=O)c3ccc4[nH]c(=O)oc4c3)CC2)c(OC)c1`, the Tm shift relative to glycine control is -2.13% (inactive). To `NC(=O)Cc1ccc2sc(-c3ccccc3)nc2c1` belongs -2.6% (inactive). `Cc1oc(-c2ccccc2Cl)[n+]([O-])c1C`: the Tm shift relative to glycine control was 0.65% (inactive). To `CCn1c(SCc2cccc(C(=O)O)c2)nnc1-c1ccc(Cl)cc1` belongs -0.55% (inactive); to `CCC(=O)c1ccc(OCC(=O)Nc2ccc3nc(C)sc3c2)cc1`, 0.32% (inactive); to `O=C(Cc1cccs1)N/N=C/c1ccc(OCc2ccccc2)cc1`, 2.17% (inactive). Take `Cc1nc2cc(C(F)(F)F)ccc2n1CCNc1nc(-c2cc(Cl)c(N)c(Cl)c2)cs1`: the Tm shift relative to glycine control is -2.53% (inactive). Regarding `Cc1ccc(-c2nn(-c3ccccc3)cc2/C=C/C(=O)Nc2cccc(S(N)(=O)=O)c2)cc1`, the Tm shift relative to glycine control is 28.9% (active). To `O=c1[nH]c2c(c(=O)n1-c1ccccc1)CCO2` belongs 1.26% (inactive). To `CCCCOc1ccc(NC(=O)[C@@H]2CCCN2C(=O)C2CCN(S(=O)(=O)c3ccc(C)cc3)CC2)cc1` belongs 0% (inactive); to `O=c1ccn(Cc2ccccc2Cl)cc1`, 0.42% (inactive). To `COc1ccc(CCNC(=O)C(=O)NCC2CCNCC2)cc1OC` belongs -0.1% (inactive). As to `COc1ccc2nc(NC(=O)c3ccc(Br)s3)sc2c1`, the Tm shift relative to glycine control was 31.3% (active). To `COc1ccc(NC(=O)c2cn(-c3ccccc3)nc2SC)cc1` belongs 18.1% (active); to `O=C(O)CC(Cc1ccccc1)C(=O)Nc1ccc([N+](=O)[O-])cc1` (stereo not given), -4.38% (inactive). The figure for `CC(=O)NS(=O)(=O)c1ccc(NC(=O)/C=C/c2ccccc2Cl)cc1` is -4.31% (inactive). Regarding `CCOc1cccc(SCc2noc(C(=O)NC(C)C)c2C(=O)O)c1`, the Tm shift relative to glycine control was -0.97% (inactive).

Consider `COc1ccc(Br)cc1/C=N/Nc1ccc(S(=O)(=O)Nc2ccccc2C(=O)O)cc1[N+](=O)[O-]`, for which the Tm shift relative to glycine control is 503% (active). To `COc1ccc(CCNC(=O)C(=O)Nc2ccc3nc4n(c(=O)c3c2)CCCCC4)cc1OC` belongs -0.47% (inactive); to `COc1cc(CC(=O)Nc2nc(-c3ccc(F)c(F)c3)cs2)cc(OC)c1OC`, -3.34% (inactive). To `COc1ccc(NS(=O)(=O)c2ccc3oc(SCC(N)=O)nc3c2)cc1` belongs -0.47% (inactive); to `CCC(=O)Nc1sc(C(=O)Nc2ccccc2)c(C)c1C(=O)OC`, 2.03% (inactive); to `COc1ccc2nc(/N=C(\N)NC(=O)Nc3ccccc3)nc(C)c2c1`, 29.4% (active). The figure for `O=C(CSc1nc(O)c(Cc2ccccc2)c(=O)[nH]1)Nc1nc2c(s1)CCCC2` is 0.31% (inactive); for `COc1cc(/C=C/CNC[C@H]2O[C@@H](n3cnc(C(N)=O)n3)[C@H](O)[C@@H]2O)ccc1O` it is -1.5% (inactive); for `S=c1[nH]nc(-c2cccs2)n1/N=C/c1cccs1` it is 0.68% (inactive).

`Cc1c(Br)ccc(NC(=O)COc2ccccc2C(N)=O)c1C`: the Tm shift relative to glycine control is -0.92% (inactive).

As for `O=C(Nc1nc2ccc([N+](=O)[O-])cc2s1)c1ccc(S(=O)(=O)N2CCCc3ccccc32)cc1`, the Tm shift relative to glycine control is 18.8% (active). As to `COc1cc(OC)cc(C(=O)NC(C(=O)N2CCC2)C(C)C)c1` (stereo not given), the Tm shift relative to glycine control is -1.01% (inactive).

Take `COc1cc(C(=O)Nn2c(O)c(C3=c4ccccc4=NC3=O)sc2=S)ccc1O`: the Tm shift relative to glycine control is 11.1% (active). To `COc1ccccc1S(=O)(=O)c1c(C)cc(C)[nH]c1=O` belongs -0.69% (inactive); to `COc1ccc(/C(C)=N\NC(=O)c2ccc(-c3ccccc3)cc2)c(F)c1`, 19.6% (active); to `CCCC(C(=O)n1nc(C)cc1C)C(NS(=O)(=O)c1ccc(C)cc1)c1ccccc1` (stereo not given), -0.23% (inactive).

`Cc1cc(=O)oc2cc(OC(C)C(=O)NCCc3ccc(S(N)(=O)=O)cc3)ccc12` (stereo not given): the Tm shift relative to glycine control is -2.25% (inactive).

With `CCCCCCC(=O)Nc1nc(C)c(-c2csc(Nc3cccc(OC)c3)n2)s1`, the Tm shift relative to glycine control was 4.39% (inactive). The figure for `CC1=C(C)C(=O)OC(C(C)C2CCC3C4CC=C5CC(OC6OC(COC7OC(CO)C(O)C(O)C7O)C(O)C(O)C6O)CC(O)C5(C)C4CCC23C)C1` (stereo not given) is -4.54% (inactive). To `Cc1noc(C)c1S(=O)(=O)NCCc1ccc(S(N)(=O)=O)cc1` belongs 5.94% (inactive). To `CC1(C)O[C@@H]2CC3C4C[C@H](F)C5=CC(=O)C=CC5(C)C4C(O)CC3(C)[C@]2(C(=O)CO)O1` (stereo not given in full) belongs -0.79% (inactive); to `COc1ccc(/C=N/Nc2cc(N3CCOCC3)nc(C)n2)c(OC)c1`, -3.16% (inactive).

Source of the values: PubChem BioAssay AID1259313 (Sanford-Burnham Center for Chemical Genomics, 2017).
